# The list is not random: actives were taken first. Their share in the collection is about 7%.
# rCAG RNA binder – r(CAG) repeat RNA binding; AID 651821; inhibition, % at 3 µM; hit rate 1.3% among 370,000; TO-PRO-1 dye displacement fluorescence;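 active = inhibition above the plate cutoff, the mean of all test compounds on that plate plus 3 SD, cut at about 35% in these data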;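 note: 0% = DMSO alone and 100% = 100 µM mitoxantrone as full dye displacement; higher means more dye released from RNA so lower well fluorescence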
# proKLK7 act – activates the human kallikrein-7 zymogen | purified proKLK7, EDANS-DABCYL substrate fluorescence; 100% is mature enzyme control, 0% vehicle | P49862 | hit rate 0.9% among 370,000 | activation, % at 7 µM;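 active = activation above the mean of all tested compounds plus 3 SD, computed per campaign excluding outliers beyond control limits, cut at about 13% in these data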
# NR3A LBD binder – modulators (binders) of human NR3A ligand-binding domain. NR3A LBD differential scanning fluorimetry, Tm shift; 0% = protein alone, 100% = glycine-bound protein. Tm shift relative to glycine control, % at 25 µM. hit rate 2.5% among 340,000;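 active = melting temperature shift of at least 10% of the positive control shift, at one fixed dose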
# ADAM10 inh – inhibitors of human ADAM10 | hit rate 0.62% among 370,000 | recombinant ADAM10, EDANS/DABCYL FRET peptide cleavage, 3 h | inhibition, % at 7 µM;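 active = inhibition above a per-campaign cutoff equal to the mean of compounds falling between control-based bounds plus 3 SD, cut at about 20% in these data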;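 note: 0% = DMSO wells while the 100% control is not disclosed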
# AHR activator – activates the human aryl hydrocarbon receptor; P35869; AHR-responsive luciferase reporter cells, luminescence; activation, % at 5 µM; hit rate 2.5% among 320,000; in the data active = activation above about 47%;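 note: 0% = vehicle wells and 100% = reference agonist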
# Target sequence (P35869 whole entry, looked up): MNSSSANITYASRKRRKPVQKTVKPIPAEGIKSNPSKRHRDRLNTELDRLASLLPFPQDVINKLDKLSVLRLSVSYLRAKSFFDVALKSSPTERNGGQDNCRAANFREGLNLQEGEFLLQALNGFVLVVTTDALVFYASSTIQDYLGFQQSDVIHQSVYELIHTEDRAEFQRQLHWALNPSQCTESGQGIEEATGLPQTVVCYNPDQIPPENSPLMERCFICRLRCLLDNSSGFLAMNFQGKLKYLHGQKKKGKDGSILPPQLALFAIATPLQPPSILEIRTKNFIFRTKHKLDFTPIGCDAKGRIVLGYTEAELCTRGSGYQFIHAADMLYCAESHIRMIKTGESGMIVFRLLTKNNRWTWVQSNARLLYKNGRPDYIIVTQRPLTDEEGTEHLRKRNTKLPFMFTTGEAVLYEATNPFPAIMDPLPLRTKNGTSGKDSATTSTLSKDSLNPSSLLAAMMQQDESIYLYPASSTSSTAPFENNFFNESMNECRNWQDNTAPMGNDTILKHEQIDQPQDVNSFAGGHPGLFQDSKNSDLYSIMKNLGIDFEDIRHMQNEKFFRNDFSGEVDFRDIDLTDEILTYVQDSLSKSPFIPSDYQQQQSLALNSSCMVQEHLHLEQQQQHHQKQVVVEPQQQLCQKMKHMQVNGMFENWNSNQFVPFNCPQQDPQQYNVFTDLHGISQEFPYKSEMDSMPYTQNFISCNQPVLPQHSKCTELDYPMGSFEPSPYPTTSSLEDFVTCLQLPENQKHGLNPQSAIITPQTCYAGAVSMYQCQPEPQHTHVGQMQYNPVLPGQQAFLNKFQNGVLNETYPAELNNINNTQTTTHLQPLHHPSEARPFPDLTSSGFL
# ADAM17 inh – ADAM17 inhibition, QFRET primary screen; P78536; recombinant ADAM17, EDANS/DABCYL FRET peptide cleavage; inhibition, % at 6.95 µM; hit rate 0.83% among 370,000;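 active = inhibition above the mean of compounds lying between control limits plus 3 SD, set per campaign, cut at about 8.5% in these data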;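 note: 0% = DMSO-only wells as the low control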
# * = called active by the depositor; i = inactive; nt = no result shown.
SMILES,rCAG RNA binder,proKLK7 act,NR3A LBD binder,ADAM10 inh,AHR activator,ADAM17 inh
COC(=O)[C@@]12CCCCC=C1N(CCc1ccc(Cl)cc1)C(=O)[C@H]2CC(=O)NCCCCc1ccccc1,13,1,nt,1,nt,-2
CC(=O)Nc1cccc(N/C(N)=N/c2nc(C)cc(C)n2)c1,14,0,-1,2,46,-2
N#C/C(=C(/O)C(Cl)(Cl)Cl)c1nc2ccccc2[nH]1,0,0,-4,-7,53*,-5
CS(=O)(=O)Nc1ccccc1-c1cccc2nccn12,3,2,nt,-326,nt,-86
Cc1cc(=O)oc2c1c(C)nn2-c1cccc(Cl)c1,1,0,1,3,71*,-2
CCN(CC)c1ccc(C2Nc3cccc4cccc(c34)N2)c(O)c1,32,-3,-1,-1,71*,-3
COC(=O)[C@]12C[C@H](CC(=O)N3CCN(C(=O)C4CC4)CC3)C(=O)N(CCc3ccc(OC)c(OC)c3)C1=C[C@H](C(C)(C)C)O[C@@H]2C,3,0,nt,-7,nt,-4
COc1cc(Cl)c(C)cc1NC(=O)CSC1=NCCS1,7,0,20*,-7,3,2
COc1ccc(C2CC(c3ccc(C(F)(F)F)cc3)=NN2c2ccc(S(N)(=O)=O)cc2)cc1 (stereo not drawn),7,-182,107*,i,nt,i
CCN1CCN(c2cc(C)c3cc(NC(=O)c4cc(OC)cc(OC)c4)ccc3n2)CC1,4,0,1,-3,4,-2
O=C(CNc1nnnn1-c1ccccc1)N1CCCC1,-1,1,nt,-5,nt,-2
COc1ccc(-c2csc(NC(=O)C3CCCCN3S(=O)(=O)c3ccccc3)n2)cc1 (stereo not drawn),6,0,0,15,1,10*
CCCCCNC(=O)C(=O)C1C(=O)Nc2ccccc21 (stereo not drawn),-2,0,28*,-11,25,-7
COC(=O)c1cc2c(c3c4cc(OC)ccc4n(S(=O)(=O)c4ccc(F)cc4)c13)C(=O)N(C)C2,14,0,nt,-12,nt,-2
O=C(O)c1cccc(NS(=O)(=O)c2cc(S(=O)(=O)c3ccc(Cl)cc3)ccc2Cl)c1,26,0,16*,4,1,-5
CN(/N=C/c1ccc(-c2ccc([N+](=O)[O-])cc2)o1)c1ccccc1,-4,1,13*,7,34,0
COC(=O)c1cccc(Cn2ccc3ccc(-c4ccc5ccn(C(=O)c6cccc(OC)c6)c5c4)cc32)c1,15,-8,nt,-23,nt,-8
Nc1nonc1-c1nc2ccccc2n1CC(=O)O,-2,1,nt,-7,23,-6
CC(C)[C@H]1Cn2nnc(-c3ccccc3)c2Cn2c3ccccc3c(=O)n21,3,0,nt,-84,nt,-21
COc1cccc(C2c3c(oc4ccccc4c3=O)C(=O)N2Cc2ccco2)c1 (stereo not drawn),0,0,0,-8,82*,-5
O=C(/C=C(\Nc1cc(Cl)c(F)c(Cl)c1)c1ccccc1)c1ccccc1,1,0,nt,-14,nt,-2
O=c1c(-c2ccco2)[n+]([O-])c2ccccc2n1OCc1ccccc1F,-2,-5,-1,-22,9,-9
CC(C=NN=C1C(=O)Nc2ccccc21)=Cc1ccccc1,8,0,nt,-6,nt,-5
CCCCC1=CC2=CC(=O)C(C)(OC(=O)CC)C(=O)C2=CN1CCN1CCOCC1 (stereo not drawn),nt,nt,1,nt,6,nt
COc1ccc(OC)c(/C=N/NC(=O)CCc2ccc(O)c(O)c2)c1,6,-84,22*,i,9,-204
SMILES,rCAG RNA binder,proKLK7 act,NR3A LBD binder,ADAM10 inh,AHR activator,ADAM17 inh
CC(=O)c1ccc(NC(=S)NCc2ccc(Cl)cc2Cl)cc1,11,0,16*,12,4,3
COc1cccc(Cn2c(=S)[nH]c3ccc(N4CCOCC4)cc3c2=O)c1,14,1,22*,-99,15,-26
NC(=O)c1ccsc1NC(=O)COC(=O)c1ccc([N+](=O)[O-])o1,4,0,12*,-11,1,-2
CC(=O)Nc1ccc(NC(=O)C(C)OC(=O)c2ccc3[nH]c(C)c(C)c3c2)cc1 (stereo not drawn),12,0,-5,-1,9,-1
COCCCNC(=O)c1ccc2c(=O)n(Cc3ccc4c(c3)OCO4)c(=S)[nH]c2c1,3,-1,12*,6,-1,6
O=C(CNc1cccc2ccccc12)N/N=C/C(Br)=C/c1ccccc1,24,-1,16*,-9,2,-7
COc1ccc(NC(=O)c2ccc(NC(=O)CN3CCN(c4ccc(O)cc4)CC3)cc2)cc1,15,-1,17*,10,nt,3
CCCc1cc(=O)oc2cc(C)cc(OCC(=O)NCc3ccccn3)c12,-2,2,3,-398,17,-106
Cc1cc(C)cc(-n2nnc(C(=O)NCc3ccc(Cl)cc3)c2N)c1,-4,1,32*,8,-1,-2
Cc1nc2c(Br)cc(Br)cc2cc1O,6,0,24*,7,7,6
O=[N+]([O-])c1ccc(NN=Cc2ccccc2)nc1,4,0,-4,-20,nt,2
Cc1cccc(/C(N)=N/OC(=O)c2ccc(Cl)cc2Cl)c1,1,0,-16,4,42,0
O=C(CNc1cccc2ccccc12)N/N=C/c1ccc([N+](=O)[O-])o1,23,2,-8,-17,65*,-6
Nn1c(SCC(=O)Nc2ccc(OCc3ccccc3)cc2)nnc1-c1cc(-c2ccccc2)n[nH]1,5,0,nt,6,nt,0
CCCC(=O)OC12CCCN(C1)/C(=C/c1ccc(Cl)cc1)C2 (stereo not drawn),2,0,nt,-4,nt,1
COc1cc(Cn2c3ccc(NC(=O)NCc4ccc(F)cc4)cc3c(=O)n2C)ccc1F,5,3,nt,i,nt,-478
COc1ccc(CC(=O)N(C)Cc2ccc(C(C)(C)C)cc2)cc1S(=O)(=O)N1CCOCC1,-6,0,11*,4,6,0
COCCCNC(=O)CSc1nnc(-c2ccncc2)n1-c1ccc(OC)cc1,0,1,nt,0,nt,0
COc1cccc(NC(=O)CN(C)C(=O)c2oc3c(ccc4ccccc43)c2C)c1,4,0,17*,-16,10,-6
O=C(O)c1cc(N2CCOCC2)nc2ccccc12,0,7,0,-269,0,-113

# Screens: PubChem BioAssay, several laboratories
